Screens from PubChem BioAssay.
DRD3 agonist = activates the human D3 dopamine receptor | 410,000 tested, 0.58% active | max activation, % | D3R DiscoveRx beta-arrestin cells, luminescence, 90 min; in the data active = max activation above about 30%; also: 0% is about no effect
Target sequence (P35462 whole entry, looked up): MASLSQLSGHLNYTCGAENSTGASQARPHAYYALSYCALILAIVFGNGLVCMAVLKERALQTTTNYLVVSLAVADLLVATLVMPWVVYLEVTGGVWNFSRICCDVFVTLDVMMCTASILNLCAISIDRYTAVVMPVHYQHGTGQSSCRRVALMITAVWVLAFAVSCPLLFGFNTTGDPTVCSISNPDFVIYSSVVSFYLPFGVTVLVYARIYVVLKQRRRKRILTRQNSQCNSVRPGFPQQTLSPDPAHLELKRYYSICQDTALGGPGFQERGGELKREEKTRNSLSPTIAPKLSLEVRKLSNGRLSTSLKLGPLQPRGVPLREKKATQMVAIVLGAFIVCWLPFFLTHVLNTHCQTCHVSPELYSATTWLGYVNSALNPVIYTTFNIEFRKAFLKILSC
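Cells at 1500/well, incubated overnight, then treated with pinned compounds (dopamine as control) for 90 min at 37 degrees C. DiscoveRx reagent added for 30 - 60 minutes at room temperature; luminescence read.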
DRD3 antagonist = antagonists of human D3 dopamine receptor; P35462; D3R cells, DiscoveRx beta-arrestin luminescence, antagonist mode; active compounds read low; max response, negative = inhibition, %; 360,000 tested, 2.5% active; AID 652054; in the data active = max response below about -50%; inconclusive = no clear call, values can overlap the other calls; also: % is scaled to controls: 0 for no effect and ±100 for the full control effect
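Cells plated overnight at 1500 cells/well, then exposed to library compounds with dopamine controls for 90 minutes at 37 degrees C. DiscoveRx reagent added for 30–60 minutes at room temperature; luminescence read, quantitative HTS format.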
ClpP mod = qHTS Assay for Activators of ClpP. Potency, µM (series often up to 57.5 µM), for the others: top-dose activity change, negative = active. 340,000 tested, 1.9% active. purified B. subtilis ClpP, FRET peptide cleavage, 20 min. ATP-dependent Clp protease proteolytic subunit (Bacillus subtilis (strain 168)), P80244; active = well fitted falling curve with a large enough effect; inconclusive = small, poorly fitted or top-dose-only effect; inactive = no such curve, though single readings can be large or run the other way; also: potency is read from the fitted curve at half-maximal effect; the source files actives as falling curves though it sought activators and does not explain the sign; nearly all actives have a fitted effect of over 65% in size
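Buffer: 100 mM Tris/HCl pH8, 100 mM KCl, 0.05% low protease BSA, 2.5% glycerol, 0.01% Tween-20. ClpP 10 microg/mL final; 20 min RT; delta FRET normalized to ADEP and DMSO controls.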
TDP1 cell noCPT = qHTS for Inhibitors of human tyrosyl-DNA phosphodiesterase 1 (TDP1): qHTS in cells in absence of CPT. 420,000 tested, 15% active. AID 686978, 2013. DT40 Tdp1-/- hTDP1 cells, no CPT, ATP luminescence, 48 h. Potency, µM (titrated, usually from 46.2 µM), for the others: top-dose activity change, negative = growth inhibition, most hits filed as inhibitors; also: potency is read from the fitted curve at half-maximal effect; % is scaled to controls: 0 for no effect and ±100 for the full control effect; nearly all actives have a fitted effect of over 55% in size
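Luminescent ATP content (CellTiter-Glo) served as the growth readout. Knockout chicken DT40 cells expressing human TDP1 were exposed to compounds without camptothecin for a minimum 48 hr at 37 °C.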
IL1B secr inh = inhibitors of inflammasome signaling (IL-1 beta secretion); THP-1 LPS/ATP IL-1B secretion, AlphaLISA, 16 h; active compounds read low; activity change, % at 57.5 µM; 360,000 tested, 4.7% active; in the data active = activity change below about -50%; inconclusive = mostly about -30% to -49%; also: % is scaled to controls: 0 for no effect and ±100 for the full control effect
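Secreted IL-1B measured by AlphaLISA bead assay after 16 h compound exposure of THP-1 cells; compounds (final up to 57.5 uM) added 1 h before LPS (250 ng/mL) and ATP (1.25 mM) stimulation; lower signal means less secretion.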
TDP1 cell CPT = growth inhibition of DT40 Tdp1-/-;hTDP1 cells with camptothecin (screen for TDP1 inhibitors) | chicken DT40 Tdp1-/-;hTDP1 cells + 20 nM CPT, ATP luminescence, 48 h | Potency, µM (titrated, usually from 46.2 µM), without a hit: at the top dose activity change, negative = growth inhibition, hits mostly inhibitors | 420,000 tested, 12% active | AID 686979; also: potency is read from the fitted curve at half-maximal effect; % is scaled to controls: 0 for no effect and ±100 for the full control effect; nearly all actives have a fitted effect of over 55% in size
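Cell growth measured by CellTiter-Glo luminescence after a minimum 48 h, 37 C compound exposure with 20 nM CPT in Tdp1-knockout DT40 cells stably expressing hTDP1, seeded 400/well; qHTS titration format.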
Numbers without * were called inactive; ? = inconclusive; . = no result given. Hits are enriched below; roughly 21% of the tested compounds scored in any of these assays. Unless noted, calls follow the shape of the dose curve; as a rule, active = well fitted inhibition curve with a large enough effect; inconclusive = small, poorly fitted or top-dose-only effect; inactive = flat fitted curve, though single readings scatter.

SMILES	DRD3 agonist	DRD3 antagonist	ClpP mod	TDP1 cell noCPT	IL1B secr inh	TDP1 cell CPT
CCOC(=O)c1c(NC(=O)CN2CCCc3ccccc32)sc(C)c1C	5.6	-10.4	-19.0%	?	14.5	?
CCN1C(=O)c2ccccc2Sc2ccc(NC(=O)N3CCN(c4cc(C)ccc4C)CC3)cc21	5.4	.	-0.8%	4.11µM*	.	5.8µM*
Cc1ccc(-c2nnc(Nc3cccc(O)c3)c3ccccc23)cc1S(=O)(=O)N1CCCCC1	0.0	.	-13.9%	-102.0%	.	18.4µM*
CCCCCOc1ccc(C(=O)CCC(=O)NC(C)c2ccc(S(N)(=O)=O)cc2)cc1 (configuration not stated)	22.0	15.0	.	?	19.1	?
CC1=C(C(=O)N(C(C)C)C(C)C)CC(CC(=O)NC2CC2)C(=O)N1Cc1ccc(C(C)(C)C)cc1 (configuration not stated)	-9.1	-28.1	-5.1%	29.1µM*	-0.3	?
COc1cc(C)c(NC(C)C(=O)c2c(C)[nH]c3ccccc23)cc1OC (configuration not stated)	.	.	0.2%	?	.	?
CCOc1ccc(CC(=O)NCc2ccc3c(c2)CCN3C(=O)c2ccccc2)cc1OCC	-3.5	.	0.8%	?	.	16.4µM*
CC(=O)Oc1oc(-c2ccccc2)nc1C=Nc1ccccc1	-2.0	-13.8	-3.6%	?	-8.1	-26.5%
Oc1ccc(-c2nnc(Nc3cccc(O)c3)c3ccccc23)cc1	2.2	-16.2	-2.5%	-1.2%	0.0	-29.3%
O=C(Nc1cc(F)cc(F)c1)c1ccc(NCCc2ccccc2)c([N+](=O)[O-])c1	4.1	8.2	1.8%	-0.2%	1.2	6.1%
CN(C(=O)CSc1nnc(-c2ccc([N+](=O)[O-])cc2)o1)c1ccccc1	8.1	.	-1.4%	?	.	16.4µM*
Cc1cccc(-c2ccc3[nH]c4c(c3c2)CCN2C[C@@H]([C@H](C)OC(=O)Nc3ccccc3C)[C@@H](N(C)C(=O)Nc3ccccc3C)C[C@@H]42)c1	-4.9	-20.3	-5.5%	25.9µM*	-21.1	?
Cn1c(N)c(C(=O)CN2CCN(S(=O)(=O)c3ccccc3C#N)CC2)c(=O)n(C)c1=O	2.0	-12.5	10.8%	-14.8%	11.9	-15.5%
Cc1c(N2C(=O)CS/C2=N\N=C\c2ccc(Cl)cc2)c(=O)n(-c2ccccc2)n1C	-5.0	4.9	-0.5%	-3.2%	0.0	-14.4%
Cc1onc(-c2cccc(Cl)c2Cl)c1C(=O)O/N=C(\N)c1ccc([N+](=O)[O-])o1	3.4	3.4	.	?	.	?
C[C@@H]1CN([C@@H](C)CO)C(=O)Cc2cc(NC(=O)Nc3cccc4ccccc34)ccc2O[C@@H]1CN(C)Cc1ccc(C(F)(F)F)cc1	-33.1	-61.0*	5.2%	16.4µM*	.	?
CC(=O)Nc1cc(-c2cccc(C(=O)NCCO)c2)cn2c(-c3ccc(F)c(Cl)c3)cnc12	11.0	28.9	2.5%	23.1µM*	0.7	29.1µM*
CCOC(=O)c1cnn(-c2ccccc2)c1NC(=O)CN1CCCCC1	-1.9	-7.2	.	-8.9%	-2.6	13.5%
Cc1ccc(NC(=O)c2nc(S(=O)(=O)Cc3ccccc3F)ncc2Cl)cc1	.	.	?	0.891µM*	.	1.26µM*
COc1ccc(CC2(CO)CCN(CC3=Cc4cc(Cl)ccc4OC3)CC2)cc1	-13.4	-75.4*	.	6.51µM*	-86.5*	13µM*
O=C(c1cccc(-c2nnc(-c3ccccc3)o2)c1)N1CCCCCC1	-9.2	31.3	-22.8%	14.1µM*	-14.1	?
O=C(Nn1cnnc1)c1csc2ccccc12	0.0	20.4	1.4%	-8.1%	12.4	-0.9%
Cc1cc(NC(=O)c2ccccc2F)ccc1-c1nc2ccccc2s1	-10.3	.	-26.4%	?	.	?
Nc1nonc1C(=Nc1ccc(Br)cc1)NO	5.5	3.2	0.1%	?	-20.9	25.9µM*
CNS(=O)(=O)c1ccc2c3c(cccc13)C(=O)N2C	10.6	12.0	-2.7%	-10.9%	-83.9*	-21.2%
CCCc1cc(=O)[nH]c(Nc2cc(C)ccc2OC)n1	-28.3	.	4.1%	-26.3%	.	-10.8%
